Screening data from PubChem.
Most compounds without a hit are left out; they make up all but 12% or so of the library.
G9a inh: qHTS Assay for Inhibitors of Histone Lysine Methyltransferase G9a; hit rate 8.8% among 350,000; G9a H3K9 monomethylation, AlphaScreen, 2 h; Histone-lysine N-methyltransferase EHMT2 (Homo sapiens), Q96KQ7; Potency, µM (series often up to 102 µM), without a hit: at the top dose activity, negative = inhibition, most hits filed as inhibitors; further: on the % scale 0 is the no-effect control and ±100 the full control effect; nearly all actives have a fitted effect of over 75% in size
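G9a (20 nM) was preincubated 15 min with compound, then reacted 2 h at room temperature with 500 nM biotin-H3K9 peptide and 20 µM SAM. Monomethyl-H3K9 detected by AlphaScreen using anti-H3K9me1 antibody.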
TDP1 block: qHTS Assay for Inhibitors of Tyrosyl-DNA Phosphodiesterase (TDP1). Tyrosyl-DNA phosphodiesterase 1 (Homo sapiens), Q9NUW8. recombinant TDP1, AlphaScreen DNA substrate cleavage. Potency, µM (titrated, usually from 130 µM), without a hit: at the highest dose activity change, negative = inhibition, actives largely listed as inhibitors. hit rate 0.28% among 350,000. AID 485290, 2010; further: on the % scale 0 is the no-effect control and ±100 the full control effect; nearly all actives have a fitted effect of over 40% in size
Target sequence (Q9NUW8 whole entry, looked up): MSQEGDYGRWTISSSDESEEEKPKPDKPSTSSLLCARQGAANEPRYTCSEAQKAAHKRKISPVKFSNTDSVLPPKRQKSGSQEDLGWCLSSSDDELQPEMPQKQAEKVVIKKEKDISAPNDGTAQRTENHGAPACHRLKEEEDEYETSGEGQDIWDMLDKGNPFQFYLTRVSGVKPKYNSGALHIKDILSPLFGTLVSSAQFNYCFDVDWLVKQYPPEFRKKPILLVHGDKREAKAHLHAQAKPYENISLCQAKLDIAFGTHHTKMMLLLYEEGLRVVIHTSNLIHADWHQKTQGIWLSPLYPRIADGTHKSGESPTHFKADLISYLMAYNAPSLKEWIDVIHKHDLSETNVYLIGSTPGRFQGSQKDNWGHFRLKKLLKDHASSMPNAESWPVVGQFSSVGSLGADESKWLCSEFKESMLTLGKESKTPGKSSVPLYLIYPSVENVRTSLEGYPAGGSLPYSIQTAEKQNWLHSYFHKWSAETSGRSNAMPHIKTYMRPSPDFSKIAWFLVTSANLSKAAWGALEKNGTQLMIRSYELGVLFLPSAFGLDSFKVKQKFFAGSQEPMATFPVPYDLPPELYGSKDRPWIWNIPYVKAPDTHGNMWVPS
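Recombinant human Tdp1 (E. coli-expressed, 1 nM final) preincubated with compounds 15 min at room temperature, then 5'-biotin/3'-phosphotyrosine-FITC DNA substrate (15 nM final) added for 5 min. AlphaScreen beads (10 ug/ml final) added 10 min; cleavage lowers signal.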
HP1b binding inh: HTS for Inhibitors of HP1-beta Chromodomain Interactions with Methylated Histone Tails; Potency, µM (doses to about 114 µM), inactives show top-dose activity change, negative = inhibition, most hits filed as inhibitors; Chromobox protein homolog 1 (Homo sapiens), P83916; hit rate 0.56% among 390,000; AlphaScreen HP1-beta / biotin-H3K9me3 peptide binding; AID 540317, 2011; further: nearly all actives have a fitted effect of over 70% in size
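Compound inhibition of the preformed complex between 50 nM HP1-beta and 50 nM biotinylated H3K9me3 peptide was read by AlphaScreen. Buffer was PBS pH 7.4 with 0.01% Tween-20. Incubations ran 30 min at room temperature, with 10 ug/mL donor/acceptor beads.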
JMJD2A Tudor inh: qHTS Assay for Inhibitors of JMJD2A-Tudor Domain; Lysine-specific demethylase 4A (Homo sapiens), O75164; AlphaScreen JMJD2A-Tudor / H3K4me3 peptide binding; Potency, µM (highest dose often 114 µM), for inactives: at the top dose activity change, negative = inhibition, actives largely listed as inhibitors; hit rate 4.4% among 390,000; AID 504339, 2011; further: on the % scale 0 is the no-effect control and ±100 the full control effect; nearly all actives have a fitted effect of over 50% in size
BAZ2B block: qHTS Assay for Inhibitors of BAZ2B. Potency, µM (highest dose often 114 µM), inactives show top-dose activity change, negative = inhibition, hits mostly inhibitors. AlphaScreen BAZ2B-H3K14Ac peptide displacement. hit rate 4.4% among 360,000. Bromodomain adjacent to zinc finger domain protein 2B (Homo sapiens), Q9UIF8; further: on the % scale 0 is the no-effect control and ±100 the full control effect; nearly all actives have a fitted effect of over 60% in size
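AlphaScreen displacement: compounds (up to 110uM) incubated 30 min at room temperature with a preformed 50 nM BAZ2B/50 nM biotinylated H3K14Ac peptide complex in PBS pH 7.4 with Tween-20. Donor and acceptor beads at 10 ug/mL final added, 20 min light-protected before reading.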
Sfp PPTase inh: qHTS Assay for Inhibitors of Bacillus subtilis Sfp phosphopantetheinyl transferase (PPTase); hit rate 3.5% among 310,000; Potency, µM, inactives show largest response in the series, negative = inhibition, hits mostly inhibitors; 4'-phosphopantetheinyl transferase ffp (Bacillus subtilis), Q9F4F7; Biochemical Sfp PPTase activity, qHTS; AID 1490, 2009;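 further: the enzyme is Sfp with the accession as filed and its product quenches rhodamine fluorescence; 0% = enzyme reaction without inhibitor and -100% = no enzyme wells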
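Sfp 15 nM + cpd, 15 min RT; start w/ rhodamine-CoA 5 uM, BHQ-2-YbbR 12.5 uM (final); 50 mM Hepes pH 7.6, 10 mM MgCl2, 0.01% NP-40, 0.01% BSA; read 525/598 nm at 0 and 30 min.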
The depositor's hits bear a star; u = inconclusive; x = no result given; ! = not active in a repeat; [ ] = another dose, or the depositor's remark. The call rests on the fitted dose curve; in most records, active means well fitted curve in the direction sought with a large enough effect; inconclusive means small, poorly fitted or top-dose-only effect, or another doubt; inactive means no such curve, though single readings can be large; an effect the other way counts as inactive or inconclusive. Potency means the concentration at half of the fitted maximal effect.

SMILES	G9a inh	TDP1 block	HP1b binding inh	JMJD2A Tudor inh	BAZ2B block	Sfp PPTase inh
O=C(Nc1ccc(-c2n[nH]c(=S)o2)cc1)c1ccccc1Cl	1.78µM*	x	16.9%	-15.1%	-3.9%	-3.2%
COC(=O)CN1C(=O)Nc2ccc(Br)cc2C1c1ccccc1Cl (stereo not given)	70.8µM*	6.0%	18.5%	-16.6%	3.9%	-22.5%
COC(=O)c1[nH]c(C)c(/C(O)=C2\C(=O)C(=O)N(CCN3CCOCC3)C2c2ccco2)c1C (stereo not given)	50.1µM*	2.7%	16.9%	-29.5%	0.5%	-3.0%
O=C1CCC(C(=O)OCC(=O)N2N=C3/C(=C/c4ccccc4)CCCC3C2c2ccccc2)N1 (stereo not given)	56.2µM*	4.7%	-1.0%	u	u	-24.3%
CCOC(=O)C1=C(c2ccccc2)OC(N)=C(C#N)C1c1ccncc1 (stereo not given)	44.7µM*	2.4%	29.3%	-19.7%	-18.6%	u
CC(c1ccccn1)C(C)(O)C(C)c1ccccn1 (stereo not given)	x	x	28.9%	-3.4%	x	x
CCCCN(CCCNC(=O)C1CCN(S(=O)(=O)CC)CC1)c1ccccc1	7.08µM*	-0.7%[56.1 µM]	-9.3%	-30.2%	-26.3%	-0.1%
NC1=NC(=O)/C(=C/c2cccc(F)c2)S1	3.7%	x	14.3%	-10.0%	1.9%	-4.0%
NS(=O)(=O)c1ccc(N/N=C2/CCCc3ccccc32)c([N+](=O)[O-])c1	-34.4%	-2.6%	6.9%	-13.9%	-1.6%	-5.9%
COc1ccc2c(c1)c1c(c(=O)n(Cc3ccccc3)c(=O)n1Cc1cccc(Cl)c1)n2C	17.9%[59 µM]	2.8%	65.1%	25.5%	12.7%	x
COC(=O)CC1c2ccccc2C=C(C)N1C(=O)OC (stereo not given)	x	5.0%	x	x	x	12.4%
O=C(NN=C1CCN(Cc2ccccc2)CC1)c1ccccc1	34.2%[59 µM]	5.3%	-17.3%	7.94µM*	-7.2%	3.9%
Cc1c(Cc2ccccc2)sc(NC(=O)C(C)(C)C)c1C(N)=O	14.1µM*	-7.7%	u	-34.7%	u	20µM*
NCCC[C@@H](CC(=O)N[C@@H]1CCNC[C@H]1C(=O)N[C@H](CC(=O)N[C@@H](CCC(=O)O)CC(=O)O)Cc1ccccc1)NC(=O)C[C@H](CO)NC(=O)[C@@H]1CNCC[C@H]1N	x	0.0%	x	x	x	-3.0%
COc1cccc(N2CCN(S(=O)(=O)c3cn(C)cn3)CC2)c1	13.0%	-2.5%	44.8%	-15.3%	-1.7%[57.1 µM]	6.3%
O=C(/C=C/c1ccc(O)c(O)c1)OC(Cc1ccc(O)c(O)c1)C(=O)O (stereo not given)	3.55µM*	x	u	12.6µM*	39.8µM*	79.4µM*!
COc1ccc(CC(=O)N/N=C(\C)CC(=O)NCc2ccco2)cc1OC	u	x	18.4%	-17.8%	-15.5%	6.0%
CNC(=O)[C@H]1O[C@@H](n2cnc3c(NCc4cccc(I)c4)nc(Cl)nc32)[C@H](O)[C@@H]1O	-5.3%[59 µM]	9.8%	22.5%	-25.9%	-0.8%	-13.6%
COc1cc(/C=N/Nc2nc(C)cc(=O)[nH]2)ccc1O	28.9%[0.501 µM]	x	44.7%	3.3%	-3.2%	-18.6%
CCCOc1ccc(CCC(=O)O)cc1	x	2.4%	64.1%	2.5%	8.5%	1.1%
O=C(NC1CCN(C(=O)NCc2ccccc2)CC1)c1ccccc1	-2.5%	1.5%[0.0935 µM]	26.7%	-7.0%	6.3%	8.0%
CC1C2(C)OCC(C#N)(C(=N)O2)C1(C#N)C#N (stereo not given)	44.7µM*	5.5%	x	x	1.3%	-2.8%
O=C(NCC(=O)N1CCCCCCC1)c1cccc([N+](=O)[O-])c1	1.26µM*	2.1%	8.0%	-9.0%	-6.5%	x
CNC(=O)c1ccccc1Nc1ccc(SC(F)F)cc1	x	x	17.8%	-7.5%	13.8%	11.5%
COc1ccc2nc(N3CCCC3)[nH]c2c1	5.62µM*	2.1%	26.1%	-18.6%	2.8%	1.5%
COc1cc(CNCCc2c[nH]c3ccccc23)ccc1OCc1ccccc1F	17.1%[0.501 µM]	7.7%	u	39.8µM*	35.5µM*	u
